# Assay results: article PMC7819943, “Rice protein-binding microarrays: a tool to detect cis-acting elements near promoter regions in rice”
# The full ranking holds about 39,000 sequences; the median of “fluorescence intensity (a.u.)” is about 4,300, and the highest 2% start at about 39,000. This excerpt belongs to a sample that is enriched for the highest values.
# Molecular target: T1, OsSMF1 (Oryza sativa, UniProt Q6ZLB0 1-436)
# T1 sequence: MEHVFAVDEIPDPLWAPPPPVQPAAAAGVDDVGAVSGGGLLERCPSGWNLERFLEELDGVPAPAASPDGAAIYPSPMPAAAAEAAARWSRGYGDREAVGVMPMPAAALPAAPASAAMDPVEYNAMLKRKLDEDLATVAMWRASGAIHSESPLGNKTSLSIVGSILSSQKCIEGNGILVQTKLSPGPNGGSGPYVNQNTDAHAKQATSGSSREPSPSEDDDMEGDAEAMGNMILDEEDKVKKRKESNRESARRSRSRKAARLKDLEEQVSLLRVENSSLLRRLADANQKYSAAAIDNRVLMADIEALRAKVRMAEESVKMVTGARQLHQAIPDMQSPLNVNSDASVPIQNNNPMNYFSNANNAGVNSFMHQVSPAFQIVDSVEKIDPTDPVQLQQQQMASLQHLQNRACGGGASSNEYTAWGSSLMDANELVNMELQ
# Test: protein-binding microarray (RPBM); PBS, 2% BSA, 51.3 ng/ul salmon testes DNA, 50 uM zinc acetate, 200 nM TF, 25 C, 1 h; high values mean tight binding
# Details: protein: recombinant; tags: N-terminal polyhistidine and DsRed monomer fusion (pET32a); chain copies: 2; label: CyDye5-dUTP incorporated in the synthesized complementary strand; 3' TTTTT single-stranded linker to array surface; dsDNA, one strand shown
# In short: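 Binding signal is reported as fluorescence intensity per feature (arbitrary units) from an Axon 4000B scanner. Incubation used 200 nM of each Ni–NTA-purified, N-terminally polyhistidine- and DsRed-fused transcription factor from E. coli BL21-CodonPlus on a double-stranded custom Agilent array for 1 h at 25 °C, with 50 µM zinc acetate in the buffer, followed by washing.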
row,Sequence,binding signal
1,CAAGCAATGCAAGGCAAGAGGTAATTGGCCGTGGAATCCACGGAGTCACCTAGTGCAG,4720 fluorescence intensity (a.u.)
2,TGGCCCAACACATCAACGTTACATCACGGGCTTTAACGTTCGGAGTCACCTAGTGCAG,3290 fluorescence intensity (a.u.)
3,ATTTCAATGTCAAGATGAGAAGGGAATTTAAGAGCCTGCACGGAGTCACCTAGTGCAG,22800 fluorescence intensity (a.u.)
4,GGCCGCTGATCTACGTGGCGGCAGTTCGGTACAGGTGGTGCGGAGTCACCTAGTGCAG,10500 fluorescence intensity (a.u.)
5,TTAGCCCTTCCTCTCCTGCTTCCGCCCTTCCATGGCAATGCGGAGTCACCTAGTGCAG,46700 fluorescence intensity (a.u.)
6,CGCACGATGATCATGTGTTGGTGTTGGCATGCAATGCAACCGGAGTCACCTAGTGCAG,3780 fluorescence intensity (a.u.)
7,ATTGTTTAGTATTGCGTTATGTTATGTTACTTTTGATACACGGAGTCACCTAGTGCAG,14400 fluorescence intensity (a.u.)
8,CCGGCGTGGCGACGTCAGTACTCTCTTCTGCTTCATTTCTCGGAGTCACCTAGTGCAG,7490 fluorescence intensity (a.u.)
9,GTGCCATCTAAGCGTCACGTCAAACACCACATACCAGGTCCGGAGTCACCTAGTGCAG,3140 fluorescence intensity (a.u.)
10,CTCTTTTCCCCATCTCACATACTGTGCCTTGCCTCCATAACGGAGTCACCTAGTGCAG,65200 fluorescence intensity (a.u.)
11,ACCTTCAAATGCAATTTTACAATGGATTTACCTCAAGCTACGGAGTCACCTAGTGCAG,19200 fluorescence intensity (a.u.)
12,CACTCAAAATCTCTTTCGTGTCCACCTCACCTTGCACCACCGGAGTCACCTAGTGCAG,4870 fluorescence intensity (a.u.)
13,GTCAGTGGCTCAGTGCCACCCGTAGTGTACTGCCACTCCGCGGAGTCACCTAGTGCAG,3370 fluorescence intensity (a.u.)
14,GTAGGTGACATGTGTGGTGTCACACTGACTCAGCCATCACCGGAGTCACCTAGTGCAG,10600 fluorescence intensity (a.u.)
15,TTTCCCCGGTGGATCGTGTTCGGACACGTCGCGGCCCCTCCGGAGTCACCTAGTGCAG,6200 fluorescence intensity (a.u.)
16,TCCGTGACACCGTGACAGCGTGGACGTTCATAACCTTCCACGGAGTCACCTAGTGCAG,9010 fluorescence intensity (a.u.)
17,TTGTACAGCAGCGTGCTTCCATATGAGGAAATCCACTTCTCGGAGTCACCTAGTGCAG,44200 fluorescence intensity (a.u.)
18,AGCAAAGCTGCCAGAGCACGGCACAGCACACAGGTGACGGCGGAGTCACCTAGTGCAG,3450 fluorescence intensity (a.u.)
19,CGAGCCCACTCGAGGTGACTCACCTTGTTCCTCCACCAGTCGGAGTCACCTAGTGCAG,18500 fluorescence intensity (a.u.)
20,GAGAGGGGAAGGGCGCTAGTAAGAAGCGCTAAGGGATGAGCGGAGTCACCTAGTGCAG,3180 fluorescence intensity (a.u.)
21,TGTAAGCATCAGCATGTCAAGGTTAACACCTCACTATCTCCGGAGTCACCTAGTGCAG,4630 fluorescence intensity (a.u.)

row,Sequence,binding signal
1,ACCTTCATTGGATCTGCCTCCCTGCAAGCCTCTGCCTCAACGGAGTCACCTAGTGCAG,43300 fluorescence intensity (a.u.)
2,ATTCCAATTCCAGCTCAATGCTGCACGGAATCTCCTCTTCCGGAGTCACCTAGTGCAG,4140 fluorescence intensity (a.u.)
3,TTGGATGACACAACAACATGTAAGGTTAGAAACGATATGTCGGAGTCACCTAGTGCAG,3990 fluorescence intensity (a.u.)
4,TCTGCCGCCGGCCGCGGCGAGGGATGGCATTGGCGTGGCGCGGAGTCACCTAGTGCAG,3550 fluorescence intensity (a.u.)
5,ATATACTATTCTCATCTGTCATACACACATCACATCTTGACGGAGTCACCTAGTGCAG,25700 fluorescence intensity (a.u.)
6,ACTTTCTTGAATTTAATGCGTGACTCTCCATTCGTCCACACGGAGTCACCTAGTGCAG,3620 fluorescence intensity (a.u.)
7,TTATTTATAACTGATCTAATAGCCAATTCACACAATAATTCGGAGTCACCTAGTGCAG,13700 fluorescence intensity (a.u.)
8,GATTGAAACATCAAGGACTAAACTGAGTCTCAGATGAAACCGGAGTCACCTAGTGCAG,58100 fluorescence intensity (a.u.)
9,GCAGAGGCGGCGAGGCTCGGCTTCTTCTCGAACGGCGCCGCGGAGTCACCTAGTGCAG,27600 fluorescence intensity (a.u.)
10,CCCACGTGGGTCCCACGCTGACTCAGCCGCCACGTAGATCCGGAGTCACCTAGTGCAG,25400 fluorescence intensity (a.u.)
11,GGGACGAGAGGAGCAACGCGCGGGCGCCGGCTGGCAAGAGCGGAGTCACCTAGTGCAG,3960 fluorescence intensity (a.u.)
12,AGGAGGGGTGGAGCTGGAGCTGGAGCTGTGCCAAACAGGCCGGAGTCACCTAGTGCAG,3190 fluorescence intensity (a.u.)
13,GGGGTGAAAATGAATTAGATGCCACGTGCAGGTTCGCATGCGGAGTCACCTAGTGCAG,10000 fluorescence intensity (a.u.)
14,ATCCAATCTGAGCCGTCCGCTGTACACCGTAGATCTATATCGGAGTCACCTAGTGCAG,3450 fluorescence intensity (a.u.)
15,ATTTGGGATGTCTTTATCTCATCCAATTAATCCACGGATACGGAGTCACCTAGTGCAG,49200 fluorescence intensity (a.u.)
16,GTCGGCCCATGAATATGCTGACGTCACTTTTGAGCCCACTCGGAGTCACCTAGTGCAG,36600 fluorescence intensity (a.u.)
17,CGTGTCCTAATCACCTTGCTTACGTGGCACTTGCCGATTCCGGAGTCACCTAGTGCAG,43900 fluorescence intensity (a.u.)
18,CGCTACCGTGGCATGCCACGTCACCGGATGGAGCGGGTCGCGGAGTCACCTAGTGCAG,20100 fluorescence intensity (a.u.)
19,CACTGTCCATCCATGGTGGTGGTCAGACAACCCCAGCACACGGAGTCACCTAGTGCAG,3990 fluorescence intensity (a.u.)
20,TCCAAATCCTATGAAATTCCTATGGAAATCCACGTTGCATCGGAGTCACCTAGTGCAG,7670 fluorescence intensity (a.u.)
21,ATGTTTGAGCATGCAGCAAAGACAGATCTAACACTCAAGCCGGAGTCACCTAGTGCAG,3970 fluorescence intensity (a.u.)
